AmpC inh no detg: AmpC beta-lactamase inhibition without detergent; P00811; AmpC nitrocefin hydrolysis, absorbance 480 nm, 0.0001% Triton; Potency, µM (titrated, usually from 57.1 µM), hits mostly inhibitors; hit rate 0.52% among 330,000; AID 485341; note: nearly all actives have a fitted effect of over 20% in size
Target sequence (P00811 whole entry, looked up): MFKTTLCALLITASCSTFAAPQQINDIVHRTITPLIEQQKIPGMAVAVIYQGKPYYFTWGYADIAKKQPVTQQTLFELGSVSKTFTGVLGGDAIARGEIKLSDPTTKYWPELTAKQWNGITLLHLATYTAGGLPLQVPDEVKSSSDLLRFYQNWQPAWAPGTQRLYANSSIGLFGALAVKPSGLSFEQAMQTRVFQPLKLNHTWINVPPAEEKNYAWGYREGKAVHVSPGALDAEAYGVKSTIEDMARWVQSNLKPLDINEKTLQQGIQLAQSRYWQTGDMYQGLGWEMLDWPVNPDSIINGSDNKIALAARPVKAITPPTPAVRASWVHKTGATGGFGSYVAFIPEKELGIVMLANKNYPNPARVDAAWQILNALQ
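20 mM phosphate pH 7.0 + 0.01% (detergent screen) or 0.0001% Triton X-100; 5.3 nM AmpC reagent; cpd preinc 15 min RT; nitrocefin (800 uM stock) to start; A480 q20 s × 4 min; Activity was normalised to no-enzyme and no-compound control wells.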
Sm TGR block: blocks Schistosoma mansoni thioredoxin glutathione reductase; Potency, µM (series often up to 114 µM), usual class: inhibitors; hit rate 3% among 360,000; AID 485364; purified TGR, DTNB reduction, TNB absorbance 405 nm; note: nearly all actives have a fitted effect of over 60% in size
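First, TGR (20 nM dispensed) and NADPH were mixed with compound. Second, a 15 min room-temperature incubation followed. Third, further NADPH and then DTNB were added to start the reaction. Finally, TNB absorbance was monitored kinetically.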
AMA1 RON2 block: disrupts binding of P. falciparum AMA1 to RON2; hit rate 0.2% among 360,000; Potency, µM (titrated, usually from 58.2 µM), most hits filed as inhibitors; AID 720542; AlphaScreen AMA1-biotinylated RON2 peptide binding; note: nearly all actives have a fitted effect of over 45% in size
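AMA1 (3D7) with his tag at 25 nM final met compounds first, then biotinylated RON2 peptide at 25 nM; detection used donor plus acceptor beads, 10 µg/mL apiece, read by AlphaScreen after 30 min at room temperature.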
FMDV inh: blocks foot and mouth disease virus. FMDV antiviral cell-based qHTS. Potency, µM (top dose mostly 57.9 µM), usual class: inhibitors. hit rate 1.2% among 410,000; calls by dose curve; tested in HEK293T cells; note: read-out not given here; nearly all actives have a fitted effect of over 45% in size
AmpC detergent: inhibitors of E. coli AmpC beta-lactamase with detergent | AmpC hydrolysis of nitrocefin, absorbance 480 nm, 0.01% Triton | Potency, µM (highest dose often 114 µM), usual class: inhibitors | hit rate 0.041% among 370,000 | AID 485294; note: nearly all actives have a fitted effect of over 25% in size
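AmpC (5.3 nM in the dispensed reagent) in 20 mM phosphate pH 7.0 with 0.01% (detergent screen) or 0.0001% Triton X-100 was preincubated with compounds for 15 min at room temperature. Nitrocefin was then added from an 800 uM solution, and hydrolysis was followed at 480 nm.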
Each line names hits and unclear results; the compound was inactive in the other large screens. Sampled rows, rich in hits. Any-hit rate of the full collection: about 4.1%. Unless noted, calls come from the whole dose curve; as a rule, active = well fitted curve in the direction sought with a large enough effect; inconclusive = small, poorly fitted or top-dose-only effect, or another doubt; inactive = no such curve, though single readings can be large; an effect the other way counts as inactive or inconclusive.

CCOc1ccc(C(=O)C(CCC(CN(C)C)C(=O)c2ccc(OCC)cc2)CN(C)C)cc1 (stereo not given)	Sm TGR block 16µM, FMDV inh 16µM
O=C1c2cccc3c([N+](=O)[O-])ccc(c23)C(=O)N1c1ccccn1	Sm TGR block 20µM, FMDV inh inconclusive
COC(=O)c1cccc(C(=O)N2CCc3c(C(=O)OC)c(OCc4ccccn4)cc(=O)n3CC2)c1	none (no result: AmpC inh no detg, Sm TGR block, AMA1 RON2 block, AmpC detergent)
COc1cc(=O)n2c(c1C(=O)N(C)Cc1nonc1C)CCN(Cc1cc(F)ccc1F)CC2	none (no result: AmpC inh no detg, Sm TGR block, AMA1 RON2 block, AmpC detergent)
O=C(CSc1nnc(SCc2cccc3ccccc23)s1)N/N=C/C=C/c1ccccc1[N+](=O)[O-]	AmpC inh no detg 14µM
COc1ccc(C(=O)C(CCCCC(CN(C)C)C(=O)c2ccc(OC)cc2)CN(C)C)cc1 (stereo not given)	AmpC detergent inconclusive
C=CCc1ccccc1OCCSc1nc(-c2cccs2)nc2cc(=O)[nH]n12	none (no result: AmpC inh no detg, AMA1 RON2 block)
O=C(/C=C/c1ccc(Cl)cc1Cl)c1nc2ccccc2[nH]1	none
Cc1c(C(=O)N/N=C/c2ccc(Cl)cc2)[nH]c2ccc(Cl)cc12	AmpC inh no detg 14µM
O=C(NC(=S)Nc1c(Cl)ccc2nsnc12)c1ccco1	Sm TGR block 25.1µM
CCCN(CCC)C(=O)c1cc([N+](=O)[O-])cc2c1-c1ccc([N+](=O)[O-])cc1C2=C(C#N)C#N	Sm TGR block 5.01µM, FMDV inh inconclusive
CCSc1ccc2c(c1)N(CCCN1CCN(C)CC1)c1ccccc1S2	AMA1 RON2 block inconclusive
O=C(Oc1oc(-c2ccco2)nc1C=Nc1ccccc1)c1ccoc1	Sm TGR block 1.4µM (no result: FMDV inh)
CCOc1cc(CN2CCOCC2)cc(C(C)=O)c1	Sm TGR block 44.7µM
Cc1ccc(F)cc1NC(=O)N1CCN(c2ccnc3cc(Cl)ccc23)CC1	FMDV inh inconclusive
C=CCNC(=O)/C(C#N)=C\c1cc(Cl)c(O)c(OCC)c1	Sm TGR block 40µM
C#CCOCCOCCOCCNc1nc(N2CCN(C(=O)[C@H]([C@@H](C)CC)n3cc([C@@H](N)Cc4ccc(O)cc4)nn3)CC2)nc(N2CCN(C(=O)[C@H](CCCCN)n3cc([C@@H](N)CO)nn3)CC2)n1	Sm TGR block 20µM (no result: AMA1 RON2 block, FMDV inh)
COc1cc(/C=C/C(=O)c2ccc3c(c2)OCO3)cc(OC)c1OC	FMDV inh 22.4µM
CCCCOc1ccc(C(=O)NC(=S)Nc2ccc(CN3CCOCC3)cc2)cc1	none
Cn1cnnc1SCc1ccc(-c2ccc(Br)cc2)o1	Sm TGR block 25.1µM, AmpC detergent inconclusive
CCS(=O)(=O)c1oc(-c2ccc(F)cc2)nc1S(=O)(=O)c1ccccc1	Sm TGR block 0.708µM, FMDV inh 17.8µM (no result: AmpC inh no detg, AMA1 RON2 block)
COc1ccc(Oc2nc3ccccc3n(C)c2=O)cc1	AmpC detergent inconclusive
O=c1c2cnn(-c3ccccc3)c2nc(-c2ccco2)n1-c1ccccc1	FMDV inh 14.1µM
COc1ccc(N(Cc2ccccc2)C(=O)c2nc(S(C)(=O)=O)ncc2Cl)cc1	Sm TGR block 5.6µM, FMDV inh 18µM (no result: AmpC inh no detg, AMA1 RON2 block)
COCCCNC(=O)C1CCCN(S(=O)(=O)c2ccc3c(c2)oc(=O)n3C)C1 (stereo not given)	none (no result: AmpC inh no detg, AMA1 RON2 block)
COc1ccccc1OCc1nnc(SCC(=O)NCc2ccco2)n1Cc1ccco1	Sm TGR block 15.8µM, AmpC detergent inconclusive
Cc1sc2ncnc(N3CCC(C(=O)Nc4cc(S(C)(=O)=O)ccc4Cl)CC3)c2c1C	FMDV inh inconclusive, AmpC detergent inconclusive
COc1ccc(CCNc2ncnc3sccc23)cc1OC	FMDV inh 28µM
CN(CCc1ccccn1)C1CC(=O)N(c2ccc(Cl)cc2)C1=O (stereo not given)	Sm TGR block 10µM
O=C(NCc1ccccc1)c1nc(S(=O)(=O)Cc2ccccc2)ncc1Cl	Sm TGR block 8.9µM, FMDV inh 32µM
N=C1CCC(=N)c2c1c(O)c1ccccc1c2O	Sm TGR block 4.5µM, AMA1 RON2 block 20µM
CC(=O)Nc1ccc(/C=N/NC(=O)c2cc(-c3ccco3)nc3ccccc23)cc1	Sm TGR block 14µM
COc1ccc(Cn2c(=O)[nH]c3cc(C(=O)N4CCN(c5ccccc5)CC4)ccc3c2=O)cc1	none
O=C(Nc1ccccc1)c1cccc(N2C(=O)C3C4C=CC(C5CC45)C3C2=O)c1 (stereo not given)	none
Fc1ccc(C(CCNCc2cccs2)c2ccco2)cc1 (stereo not given)	none
CCCSc1oc(-c2cccs2)nc1S(=O)(=O)c1ccc(C)cc1	none (no result: AmpC inh no detg, AMA1 RON2 block)
COc1ccc(-n2sc3c(c2=S)-c2cc(OC)ccc2NC3(C)C)cc1	AMA1 RON2 block 22µM
COC(=O)c1cc(CNC(=O)c2ccccn2)cc(NC(=O)c2ccccc2OC)c1	none (no result: AmpC inh no detg, Sm TGR block, AMA1 RON2 block, AmpC detergent)
Cc1ccc(CNc2nc(CN3CCSCC3)nc3ccccc23)o1	none (no result: AmpC inh no detg, Sm TGR block, AMA1 RON2 block, AmpC detergent)
COc1ccc(C(=O)Nc2ccc(Nc3ccccc3)cc2)cc1[N+](=O)[O-]	FMDV inh 35.5µM, AmpC detergent inconclusive
CC(C(=O)O)N1C(=O)/C(=C/C=C/c2ccco2)SC1=S (stereo not given)	Sm TGR block 7.1µM, AMA1 RON2 block inconclusive, AmpC detergent inconclusive
Cc1ccc(C(=O)NC(=S)NCc2ccccc2)cc1	Sm TGR block 6.31µM
CCOc1ccc(N2Cc3ccccc3C2)cc1	Sm TGR block 56.2µM, AmpC detergent inconclusive
O=C(O)/C=C/C(=O)Nc1ccc(C2(c3ccc(NC(=O)/C=C/C(=O)O)cc3)c3ccccc3-c3ccccc32)cc1	AmpC inh no detg 13µM, Sm TGR block inconclusive
CC(=O)Nc1cc(C(=O)N2CCN(C(=O)c3ccco3)CC2)cc2ncn(CCc3ccccn3)c12	none (no result: AmpC inh no detg, Sm TGR block, AMA1 RON2 block, AmpC detergent)
Cc1ccc2c(c1)cc(C(=O)NCc1ccccc1C)n2C	none (no result: AmpC inh no detg, AMA1 RON2 block)
CC(C)c1ccc(/C=C/C(=O)NC(=S)NN2CCOCC2)cc1	none
COc1ccc2c(c1)CCc1cnc(-n3ncc(C(=O)N(C)CCc4ccccn4)c3C)nc1-2	none (no result: AmpC inh no detg, Sm TGR block, AMA1 RON2 block, AmpC detergent)
Oc1ccc(-c2csc(NCc3ccco3)n2)cc1	none
O=C(NCC1Cc2cc(-c3cncnc3)cc(Cl)c2O1)c1cccc(Cn2cccn2)c1 (stereo not given)	none (no result: AmpC inh no detg, Sm TGR block, AMA1 RON2 block, AmpC detergent)
Cc1ccc(S(=O)(=O)C(CNC(=O)C(=O)NCCc2ccccc2)c2ccco2)cc1 (stereo not given)	Sm TGR block 45µM, FMDV inh inconclusive (no result: AmpC inh no detg, AMA1 RON2 block)
COc1ccc(CNC(=O)Cn2nc(C(F)(F)F)c(Br)c2C)cc1	AmpC detergent inconclusive
Cc1ccc(C2(CCNCc3ccc(N(C)C)cc3)CCOC(C(C)C)C2)cc1 (stereo not given)	AMA1 RON2 block 10µM
CCCCCS(=O)(=O)c1oc(-c2cccs2)nc1S(=O)(=O)c1ccc(C)cc1	Sm TGR block 2.82µM, FMDV inh 28.2µM (no result: AmpC inh no detg, AMA1 RON2 block)
CC(=O)OC1CC(OC(C)=O)[C@]2(C)C(CC(OC(C)=O)[C@]3(C)C2CC[C@@]2(C)C(c4ccoc4)C[C@H]4O[C@]432)C1(C)C (stereo not given in full)	none (no result: AmpC inh no detg, Sm TGR block, AMA1 RON2 block, AmpC detergent)
